Among the data in the supplement of paper PMC10646978 are IRF reporter values, retold here.

± gives the standard deviation.

The subject of one test is RAW-Dual (murine macrophage reporter line). Kind of test: IRF reporter (Lucia luciferase) activity fold change vs agonist alone; higher = enhanced IRF activity. Conditions: modulator concentration 10 µM; agonist: LPS 0.1 ug/mL. The method in brief: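 Overnight stimulation with a PRR agonist followed pre-incubation for 1 hour at 37 °C with compound at 10 μM final. This was done in RAW-Dual murine macrophage reporter cells seeded at 50 000 per well in 384-well plates. NF-κB (SEAP, QUANTI-Blue absorbance at 620 nm) and IRF (Lucia luciferase, QUANTI-Luc luminescence) were read from the supernatant. Each reporter's fold change relative to the mean agonist-only control on the same plate was averaged over replicate plates.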
For `Cl.OC(CC#CCN1CCCC1)(c1ccccc1)c1ccccc1`, the IRF reporter stood at 1.28 ± 0.15.
Turning to `CCN(CC)CC#CCOC(=O)C(O)(c1ccccc1)C1CCCCC1.Cl` (stereo not given), the IRF reporter was 1.12 ± 0.2.
Turning to `CCSC1=C(C#N)C2(CCCC2)C(C#N)C(=O)N1` (stereo not given), the IRF reporter amounted to 1.34 ± 0.2.
The same measure, in the same setting: for `CC(=O)Nc1ccc(O)cc1` [Prestw-868] the value was 0.938 ± 0.19.
As to `COc1ccc(CNc2nc(N3CCC[C@H]3CO)ncc2C(=O)NCc2ncccn2)cc1Cl`, the IRF reporter came to 1.39 ± 0.4.
On the same count and under the same terms, the figure for `COc1ccc(CCNCC(O)COc2cccc(C)c2)cc1OC.Cl` (stereo not given) is 1.19 ± 0.14; for `CCCC(CCC)C(=O)O` it is 0.965 ± 0.032; for `CNc1ncnc2c1ncn2[C@@H]1O[C@H](CO)[C@@H](O)[C@H]1O` [Prestw-338] it is 1.25 ± 0.17.
Take `CN1CCN2c3ccccc3Cc3ccccc3C2C1.Cl` (stereo not given): the IRF reporter was found to be 1.32 ± 0.3.
Turning to `CN1CC(=O)N2[C@H](c3ccc4c(c3)OCO4)c3[nH]c4ccccc4c3C[C@@H]2C1=O`, the IRF reporter worked out at 1.01 ± 0.24.
On the same count and under the same terms, the figure for `Cc1ccc2[nH]c3nc(NN)nnc3c2c1` is 0.998 ± 0.077; for `N#Cc1nc(-c2ccc(COc3ccc(Cl)cc3)o2)oc1N1CCCCC1` it is 1.57 ± 0.1.
Same read-out and setting: the figure for `Nc1ccn([C@H]2CC[C@@H](CO)O2)c(=O)n1` is 0.976 ± 0.06; for `COc1ccccc1-n1ncc2c(C)nnc(SCC(=O)NCc3ccccc3Cl)c21` it is 0.882 ± 0.15.
Consider `Cc1[nH]nc(-c2ccc(OCc3ccccc3)c(C)c2O)c1-c1cnn(-c2ccccc2)c1`, for which the IRF reporter turned out to be 1.58 ± 0.19.
Still for that read-out and setting: for `CCOc1ccccc1OCCCCOc1ccc(I)cc1` the value was 0.994 ± 0.098; for `CC1CC(=O)C2=C(C1)OC(N)=C(C#N)C2c1cccc2ccccc12` (stereo not given), 1.26 ± 0.088; for `COC(=O)C1=C(C)N(C)C(C)=C(C(=O)OC)C1c1cccc(C(F)(F)F)c1`, 1.32 ± 0.22.
On to `CNS(=O)(=O)C[C@H]1CC[C@H](N(C)c2ncnc3[nH]ccc23)CC1.O=C(O)/C=C\C(=O)O`, for which the IRF reporter turned out to be 0.269 ± 0.029.
As to `Oc1nc(O)nc(N(c2ccccc2)c2ccccc2)n1`, the IRF reporter is 1.09 ± 0.15.
Regarding `Cn1c(=O)c2c(ncn2CC(O)CO)n(C)c1=O` (stereo not given), the IRF reporter is 1.32 ± 0.21.
On to `CC(C)CNC(=O)C(=O)Nc1ccc(C(C)C)cc1`, for which the IRF reporter was 0.959 ± 0.052.
Turning to `CN1C(=O)C(=Cc2cccc3ccccc23)SC1=S`, the IRF reporter turned out to be 1.26 ± 0.22.
Regarding `O=C(Nc1cc(N2CCN(Cc3ccccc3)CC2)ncn1)c1ccc2ccccc2n1`, the IRF reporter came to 1.07 ± 0.067.
With `O=C(NCCN1CCN(c2ccc(Cl)cc2)CC1)c1cnccn1`, the IRF reporter came to 1.01 ± 0.055.
Same read-out and setting: the figure for `Cc1nnc(C(C)C)n1C1CC2CCC(C1)N2CC[C@H](NC(=O)C1CCC(F)(F)CC1)c1ccccc1` (stereo not given in full) is 0.973 ± 0.087; for `O=C(CSC1CC(=O)N(c2ccc(C(=O)O)cc2)C1=O)Nc1ccc(F)cc1` (stereo not given) it is 1.25 ± 0.15.
In the case of `CCCCSc1nnc2c(n1)OC(c1cccc(C)n1)Nc1ccc(Br)cc1-2` (stereo not given), the IRF reporter came to 1.02 ± 0.068.
Still for that read-out and setting: the figure for `Cc1ccc(-n2c(=O)c3c4c(sc3n3c(S)nnc23)CCCC4)cc1` is 1.41 ± 0.21.
Still for that read-out and setting: for `Cc1cc(C)n(CCNc2nc3ccccc3s2)n1` the value was 1.18 ± 0.081; for `CCN(CC)CC(=O)Nc1c(C)cccc1C.Cl`, 0.927 ± 0.039; for `COc1cc(C=C(C#N)c2nc3ccccc3[nH]2)cc(Cl)c1O`, 1.06 ± 0.061.
For the molecule `C/C(O)=C(\C#N)C(=O)Nc1ccc(C(F)(F)F)cc1`, the IRF reporter was 1.24 ± 0.26.
With `CC(C)CSc1nnc2c(n1)[nH]c1ccccc12`, the IRF reporter was found to be 1.05 ± 0.047.
For `O=C1c2ccccc2C(=O)c2c1ccc(O)c2O`, the IRF reporter worked out at 0.949 ± 0.039.
Turning to `Oc1cccc(C=Nc2ccc(N=Cc3cccc(O)c3O)cc2)c1O`, the IRF reporter was 0.93 ± 0.2.
With `COCC(=O)N1CCC2(CC1)NC(=O)N(Cc1ccc(Cl)cc1)C2=O`, the IRF reporter was 1.02 ± 0.12.
For the molecule `CS(=O)(=O)N1CCN(Cc2cc3nc(-c4cccc5[nH]ncc45)nc(N4CCOCC4)c3s2)CC1`, the IRF reporter turned out to be 1.4 ± 0.24.
Regarding `COc1ccc(C=Nn2cnnc2)cc1COc1cc(C)c(Cl)cc1C(C)C`, the IRF reporter stood at 1.03 ± 0.06.
Turning to `C#CCN[C@@H]1CCc2ccccc21` [Prestw-1734], the IRF reporter came to 0.957 ± 0.054.

The test is the same for the next values; noted with them: modulator concentration 10 µM; agonist: MPLA […].
For the molecule `Cl.OC(CC#CCN1CCCC1)(c1ccccc1)c1ccccc1`, the IRF reporter was 1.42 ± 0.17.
Consider `CCN(CC)CC#CCOC(=O)C(O)(c1ccccc1)C1CCCCC1.Cl` (stereo not given), for which the IRF reporter was determined as 1.19 ± 0.29.
Regarding `CCSC1=C(C#N)C2(CCCC2)C(C#N)C(=O)N1` (stereo not given), the IRF reporter was 1.42 ± 0.23.
As to `CC(=O)Nc1ccc(O)cc1` [Prestw-868], the IRF reporter turned out to be 1.03 ± 0.14.
In the case of `COc1ccc(CNc2nc(N3CCC[C@H]3CO)ncc2C(=O)NCc2ncccn2)cc1Cl`, the IRF reporter came to 1.23 ± 0.36.
Take `COc1ccc(CCNCC(O)COc2cccc(C)c2)cc1OC.Cl` (stereo not given): the IRF reporter was determined as 1.43 ± 0.25.
As to `CCCC(CCC)C(=O)O`, the IRF reporter turned out to be 0.897 ± 0.094.
Consider `CNc1ncnc2c1ncn2[C@@H]1O[C@H](CO)[C@@H](O)[C@H]1O` [Prestw-338], for which the IRF reporter amounted to 1.33 ± 0.25.
On to `CN1CCN2c3ccccc3Cc3ccccc3C2C1.Cl` (stereo not given), for which the IRF reporter came to 1.2 ± 0.13.
`CN1CC(=O)N2[C@H](c3ccc4c(c3)OCO4)c3[nH]c4ccccc4c3C[C@@H]2C1=O`: the IRF reporter turned out to be 0.922 ± 0.08.
Take `Cc1ccc2[nH]c3nc(NN)nnc3c2c1`: the IRF reporter turned out to be 0.836 ± 0.071.
On the same count and under the same terms, for `N#Cc1nc(-c2ccc(COc3ccc(Cl)cc3)o2)oc1N1CCCCC1` the value was 1.12 ± 0.15; for `Nc1ccn([C@H]2CC[C@@H](CO)O2)c(=O)n1`, 1.02 ± 0.081.
As for `COc1ccccc1-n1ncc2c(C)nnc(SCC(=O)NCc3ccccc3Cl)c21`, the IRF reporter was determined as 0.781 ± 0.15.
On to `Cc1[nH]nc(-c2ccc(OCc3ccccc3)c(C)c2O)c1-c1cnn(-c2ccccc2)c1`, for which the IRF reporter was 1.11 ± 0.095.
Turning to `CCOc1ccccc1OCCCCOc1ccc(I)cc1`, the IRF reporter was 1.18 ± 0.17.
Regarding `CC1CC(=O)C2=C(C1)OC(N)=C(C#N)C2c1cccc2ccccc12` (stereo not given), the IRF reporter is 1.24 ± 0.14.
As to `COC(=O)C1=C(C)N(C)C(C)=C(C(=O)OC)C1c1cccc(C(F)(F)F)c1`, the IRF reporter is 0.976 ± 0.073.
Turning to `CNS(=O)(=O)C[C@H]1CC[C@H](N(C)c2ncnc3[nH]ccc23)CC1.O=C(O)/C=C\C(=O)O`, the IRF reporter was 0.376 ± 0.056.
The same measure, in the same setting: for `Oc1nc(O)nc(N(c2ccccc2)c2ccccc2)n1` the value was 1.08 ± 0.29; for `Cn1c(=O)c2c(ncn2CC(O)CO)n(C)c1=O` (stereo not given), 1.29 ± 0.23; for `CC(C)CNC(=O)C(=O)Nc1ccc(C(C)C)cc1`, 0.958 ± 0.093.
As for `CN1C(=O)C(=Cc2cccc3ccccc23)SC1=S`, the IRF reporter worked out at 1.33 ± 0.15.
In the case of `O=C(Nc1cc(N2CCN(Cc3ccccc3)CC2)ncn1)c1ccc2ccccc2n1`, the IRF reporter was found to be 1.24 ± 0.23.
Consider `O=C(NCCN1CCN(c2ccc(Cl)cc2)CC1)c1cnccn1`, for which the IRF reporter was 0.919 ± 0.097.
On the same count and under the same terms, for `Cc1nnc(C(C)C)n1C1CC2CCC(C1)N2CC[C@H](NC(=O)C1CCC(F)(F)CC1)c1ccccc1` (stereo not given in full) the value was 1.03 ± 0.11.
The same measure, in the same setting: for `O=C(CSC1CC(=O)N(c2ccc(C(=O)O)cc2)C1=O)Nc1ccc(F)cc1` (stereo not given) the value was 1.38 ± 0.22; for `CCCCSc1nnc2c(n1)OC(c1cccc(C)n1)Nc1ccc(Br)cc1-2` (stereo not given), 0.921 ± 0.11; for `Cc1ccc(-n2c(=O)c3c4c(sc3n3c(S)nnc23)CCCC4)cc1`, 1.15 ± 0.1.
As for `Cc1cc(C)n(CCNc2nc3ccccc3s2)n1`, the IRF reporter was determined as 1.14 ± 0.29.
`CCN(CC)CC(=O)Nc1c(C)cccc1C.Cl`: the IRF reporter worked out at 0.865 ± 0.11.
`COc1cc(C=C(C#N)c2nc3ccccc3[nH]2)cc(Cl)c1O`: the IRF reporter worked out at 1.07 ± 0.14.
As for `C/C(O)=C(\C#N)C(=O)Nc1ccc(C(F)(F)F)cc1`, the IRF reporter worked out at 1.4 ± 0.58.
On to `CC(C)CSc1nnc2c(n1)[nH]c1ccccc12`, for which the IRF reporter is 0.885 ± 0.14.
On to `O=C1c2ccccc2C(=O)c2c1ccc(O)c2O`, for which the IRF reporter turned out to be 0.978 ± 0.076.
As to `Oc1cccc(C=Nc2ccc(N=Cc3cccc(O)c3O)cc2)c1O`, the IRF reporter stood at 0.922 ± 0.2.
For `COCC(=O)N1CCC2(CC1)NC(=O)N(Cc1ccc(Cl)cc1)C2=O`, the IRF reporter came out at 1.15 ± 0.28.
On to `CS(=O)(=O)N1CCN(Cc2cc3nc(-c4cccc5[nH]ncc45)nc(N4CCOCC4)c3s2)CC1`, for which the IRF reporter turned out to be 1.33 ± 0.17.
Regarding `COc1ccc(C=Nn2cnnc2)cc1COc1cc(C)c(Cl)cc1C(C)C`, the IRF reporter was 1.3 ± 0.11.
On the same count and under the same terms, for `C#CCN[C@@H]1CCc2ccccc21` [Prestw-1734] the value was 0.973 ± 0.1.
